Measurements published in PubChem BioAssay AID1259418 (Broad Institute, 2018).
Screen size: about 3,400 compounds; about 840 (25%) were called active. Not shown: some 11% with an inconclusive outcome. The list is a sample of the results. Entries with a potency or affinity are not part of this list. Values without a mark were called inactive.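 Rule for the calls: active = fitted half-maximal concentration of signal decrease at or below twice the sample's top tested concentration; inconclusive = flat curve between -70 and -30 percent, or poor fit; inactive = flat within 30 percent, signal rise, or potency above limit.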

Test: T. gondii growth inhibition with IFN-gamma, dose response, cell-based, ME49Luc, HeLa, luciferase, 72 h (AID 1259418)
Conditions: T. gondii ME49Luc in IFN-y HeLa, active compounds read low, -100% = high-dose IFN-γ control wells; at 19.5 µM unless noted
CC(C)c1cc(C2CCCN2C(=O)c2cc(C(F)(F)F)nn2C)on1 (stereo not given) gave a max activity of 9.25% [at 0.35 µM].
COc1ccc(NC(=O)CN2CCC3(CC2)N=C(c2ccc(F)cc2)C(=O)N3)cc1 showed a max activity of -27.9% [at 1.35 µM].
O=C(NCCc1csc(-c2ccccc2)n1)[C@H]1CCCN1C(=O)c1ccc(Br)cc1 showed a max activity of -11% [at 0.16 µM].
Cc1nc(CCNC(=O)[C@H]2CCCN2C(=O)c2ccc(F)cc2)cs1 showed a max activity of -9.63% [at 0.16 µM].
Compound Cc1nc(CCNC(=O)[C@H]2CCCN2C(=O)c2cccc(Br)c2)cs1 has a max activity of 23.4% [at 0.16 µM].
O=C(NCCc1csc(-c2ccccc2)n1)[C@H]1CCCN1C(=O)c1ccc(F)cc1 gave a max activity of -10.4% [at 0.16 µM].
NC(=O)C1(N2CCCCC2)CCN(c2ccc(NC(=O)c3ccc(Cl)cc3)cc2C(=O)O)CC1 gave a max activity of 20.8%.
With CCN1C(=O)CCCC12CCCN(C(=O)c1ccc3ncccc3c1)C2 (stereo not given) the max activity was -6.92% [at 5 µM].
Compound Cc1ccccc1C(=O)N1CCC(N2CCOCC2)CC1C(=O)O (stereo not given) has a max activity of 15.5%.
Cc1ccc(C)c(-c2coc(-c3ccc(NC(=O)COc4ccccc4C)cc3)n2)c1 showed a max activity of -11.5%.
Work on COCC(=O)N1[C@H](C#N)[C@H](c2ccc(C#Cc3ccccc3F)cc2)[C@H]1CO yielded a max activity of -13.1% [at 10 µM].
In the case of N#C[C@@H]1[C@@H](c2ccc(C#Cc3cccnc3)cc2)[C@@H](CO)N1C(=O)NC1CCCCC1, the max activity is reported as -10.3% [at 10 µM].
With Cc1cc(C)n(C)c(=O)c1C(=O)N1CCOC(C(F)(F)F)C1 (stereo not given) the max activity was 34.4%.
For Cc1ccc(-c2coc(-c3ccc(NC(=O)CC(C)C)cc3)n2)c(C)c1, the max activity was 14.2% [at 10 µM].
For CCN(C)C(=O)c1cnc(-c2noc3cc(N4CCCCC4)ccc23)s1, the max activity was 35.7% [at 10 µM].
COc1ccc(NC(=O)Nc2ccc(-c3nc(-c4cccc(Br)c4)co3)cc2)cc1OC gave a max activity of 8.18% [at 0.35 µM].
With O=C(Nc1ccc(-c2nc(-c3ccccc3)co2)cc1)Nc1ccc(F)cc1F the max activity was 65.6%.
Work on CCOC(=O)CSC1=Nc2ccccc2C2=NC(CCC(=O)NCc3ccc(F)cc3)C(=O)N12 (stereo not given) yielded a max activity of 24.5% [at 2.6 µM].
Cc1ccc(CSC2=Nc3ccccc3C3=NC(CCC(=O)NC4CCCCC4)C(=O)N23)cc1 (stereo not given) gave a max activity of -23.8%.
O=C(CCC1N=C2c3ccccc3N=C(SCc3cccc(F)c3)N2C1=O)NC1CCCCC1 (stereo not given) showed a max activity of -18.1% [at 2.6 µM].
Work on CCOC(=O)CSC1=Nc2ccccc2C2=NC(CCC(=O)NCc3ccccc3)C(=O)N12 (stereo not given) yielded a max activity of 43.1%.
With O=C(CCC1N=C2c3ccccc3N=C(SCc3cccc(F)c3)N2C1=O)NCc1ccco1 (stereo not given) the max activity was 10.2%.
For N#CCSC1=Nc2ccccc2C2=NC(CCC(=O)NCc3ccc(F)cc3)C(=O)N12 (stereo not given), the max activity was 22.5% [at 0.35 µM].
Compound COc1ccccc1CNC(=O)CCC1N=C2c3ccccc3N=C(SCc3ccc(F)cc3)N2C1=O (stereo not given) has a max activity of 14.5% [at 0.16 µM].
Compound O=C(CC1N=C2c3ccccc3N=C(SCc3cccc(F)c3)N2C1=O)NCc1ccccc1 (stereo not given) has a max activity of -15% [at 1.35 µM].
In the case of C/C=C/c1ccc(C2[C@H]3CNC[C@@H]2N3S(=O)(=O)c2cccc(F)c2)cc1 (stereo not given in full), the max activity is reported as 51.2%.
For O=C(CC1N=C2c3ccccc3N=C(SCc3cc(=O)n4cc(Cl)ccc4n3)N2C1=O)NCc1ccccc1 (stereo not given), the max activity was 8.94%.
Cc1ccc(-c2coc(-c3ccc(NC(=O)c4ccco4)cc3)n2)c(C)c1 showed a max activity of 11.6%.
For CCOc1ccc(-c2nc(CSc3nc4c(c(=O)[nH]3)CN(C(C)C)CC4)c(C)o2)cc1OC, the max activity was 21% [at 2.6 µM].
For COc1ccc(CNC(=O)CCC2N=C3c4ccccc4N=C(SCc4ccccc4F)N3C2=O)cc1 (stereo not given), the max activity was -23.7% [at 0.35 µM].
With COc1ccc(CNC(=O)CCC2N=C3c4ccccc4N=C(SCc4ccc(Cl)cc4)N3C2=O)cc1 (stereo not given) the max activity was -5.19% [at 0.68 µM].
O=C(CCC1N=C2c3ccccc3N=C(SCc3ccccc3F)N2C1=O)NCc1ccc(F)cc1 (stereo not given) showed a max activity of 12.5% [at 1.35 µM].
For O=C(CCC1N=C2c3ccccc3N=C(SCc3ccccc3F)N2C1=O)NCCc1ccccc1 (stereo not given), the max activity was 25.3% [at 0.16 µM].
For CCc1c(C)sc2c1CCN(Cc1nc(-c3ccccc3Cl)oc1C)C2c1ccccc1 (stereo not given), the max activity was 11.5% [at 10 µM].
For CCc1ccc2c(c1)cc(S(=O)(=O)c1ccccc1)c(=O)n2CC(=O)NC(C)CC (stereo not given), the max activity was -8.4%.
Cc1ccc(-c2nc(Cn3nnc(-c4nc(-c5ccncc5)no4)c3C)c(C)o2)cc1 gave a max activity of 8.58% [at 10 µM].
CCc1c(C)sc2c1CCN(Cc1nc(-c3ccc(OC)cc3OC)oc1C)C2c1ccccc1 (stereo not given) gave a max activity of 15.7%.
CCc1c(C)sc2c1CCN(Cc1nc(-c3ccccc3C)oc1C)C2c1ccccc1 (stereo not given) gave a max activity of 25.6% [at 5 µM].
CCC(=O)N1CC(=O)N2[C@@H](CO)[C@H](c3ccc(C#CCC(C)C)cc3)[C@@H]2C1 showed a max activity of 20.4% [at 10 µM].
Compound CC(C)CC#Cc1ccc([C@H]2[C@@H](CO)N3C(=O)CN(C(=O)c4cccc(F)c4)C[C@@H]23)cc1 has a max activity of 19.1% [at 10 µM].
With CCC(=O)N1CC(=O)N2[C@H](CO)[C@H](c3ccc(C#CCC(C)C)cc3)[C@H]2C1 the max activity was 9.28% [at 10 µM].
Work on CCC(=O)N1CC(=O)N2[C@@H](CO)[C@@H](c3ccc(C#CCC(C)C)cc3)[C@@H]2C1 yielded a max activity of 22.8% [at 10 µM].
O=C(c1cccc(F)c1)N1CC(=O)N2[C@@H](CO)[C@H](c3ccc(/C=C/c4ccccc4)cc3)[C@@H]2C1 showed a max activity of 14.7% [at 5 µM].
With CCc1ccc(CNc2nc(-c3ccc(OC)cc3)nc3ccccc23)cc1 the max activity was -7.47% [at 0.16 µM].
Compound COc1ccccc1NC(=O)N1CCN(Cc2nc(-c3cccc(Cl)c3)oc2C)CC1 has a max activity of 15.9% [at 1.35 µM].
